# Test results from PubChem BioAssay (NCATS).
# Results filed as inconclusive are left out. Where a call stands in place of a potency, no number is given. Active and inactive are the calls of the source. Calls follow the shape of the dose curve; as a rule, active = well fitted cell-killing curve with a large enough effect; inconclusive = small, poorly fitted or top-dose-only effect; inactive = flat fitted curve, though single readings scatter.
# Experiment: Cellular viability qHTS for adrenocortical cancer (ACC) cell line NCI-H295R (AID 1963990); also: nearly all actives have a fitted effect of over 60% in size
# Conditions: CellTiter-Glo ATP luminescence, 48 h; series mostly up to 46.1 µM
# Description: PI: Naris Nilubol, MD Surgical Oncology Program, National Cancer Institute (NCI) National Institute of Health (NIH), Bethesda, Maryland Adrenocortical cancer (ACC) is a rare malignancy with poor survival outcomes and few treatment options. Currently, mitotane is the only FDA-approved therapy for ACC. Although adjuvant radiation therapy is rarely utilized, it has the potential to improve survival in select cases. Through a quantitative high-throughput drug screen (qHTS), we identified auranofin (AF), a thioredoxin reductase (TXNRD) inhibitor, as a promising candidate drug. This study aims to evaluate whether AF can enhance the efficacy of radiation therapy in the treatment of ACC. Two human ACC cell lines, SW-13 and NCI-H295R, were screened using the National Center for Advancing Translational Sciences (NCATS) Pharmaceutical Collection (NPC) and the Mechanism Interrogation PlatE (MIPE) library (~4,991 compounds). CellTiter-Glo (Cat # G7570, Promega, Madison, WI) was utilized to measure cell viability. Described herein are the results of the corresponding viability assay.
# PROTOCOL TABLE (as described by Inglese J, Shamu CE and Guy RK. 2007) SEQUENCE No. (e.g., 1, 2, 3, etc.); […] (e.g., Cells, Incubation, Reagent, etc.); VALUE; DESCRIPTION. 1; Cells; 5 uL; white, solid-bottom, 1536-well tissue-culture treated plates. 2; Time; overnight culture at 37C with 5% CO2. 3; Compounds and control; 23 nL; Kalypsis pin tool (Wako USA) equipped with a 1536-well pin head to transfer to the assay plates. 4; Time; 48 hours; 37C with 5% CO2. 5; Reagent; 4 uL; CellTiter-Glo luminescent substrate mix. 6; Time; 20 min at room temperature. 7; Detection; Luminescence; ViewLux plate reader NOTES (numbers refer to Sequence numbers above) 1. NCI-H295R cells were harvested from a T175 flask and resuspended in ITS-supplemented DMEM serum-free medium at a concentration of 300 000 cells/mL. Then 5 uL of resuspended cells were dispensed into each well of white, solid-bottom, 1536-well tissue-culture-treated plates using a multidrop combi dispenser. The plates were covered with stainless steel gasket lids. 2-3. The plates were cultured overnight at 37C with 5% CO2. Twenty-three nL of compounds (eight selected concentrations from the NPC / MIPE) or positive control (10 mM stock of bortezomib) in DMSO was transferred to each well of the assay plate using a pin tool (Kalypsys, San Diego, CA, USA). The final concentration of the compounds in the 5 uL assay volume ranged from 0.5 nM to 46 uM. 4-6. After 48 hours of incubation at 37C and 5% CO2, 4 uL of CellTilter-Glo luminescent substrate mix (Promega, Madison, WI, USA) was added to each well. Then the plates were incubated for 20 minutes at room temperature. 7. After incubation, luminescence was measured using a ViewLux plate reader (PerkinElmer, Waltham, MA, USA) with a clear filter was used to measure the number of metabolically competent cells. To determine compound activity in the qHTS assay, the titration-response data for each sample was plotted and modeled by a four-parameter logistic fit yielding IC50 and efficacy (maximal response) values. Raw plate reads for each titration point were normalized relative to positive control ([…], 100% inhibition) and DMSO-only wells (basal, 0%). REFERENCES: Inglese J, Shamu CE and Guy RK, Reporting data from high throughput screening of small molecule libraries, Nature Chemical Biology, 2007, 3(8): 438-441. doi.org/10.1038/nchembio0807-438.
row,Structure (SMILES),Potency
1,O=NN(CCCl)C(=O)NCCCl,inactive
2,Cc1ccc(C(=O)c2ccc(CC(=O)O)n2C)cc1,inactive
3,COc1cc2c(N3CCN(C(=O)Nc4ccc(OC(C)C)cc4)CC3)ncnc2cc1OCCCN1CCCCC1,inactive
4,Cn1c(=O)c2[nH]cnc2n(C)c1=O,inactive
5,OCC(O)CS (stereo not given),inactive
6,CCNC(=O)/C=C/c1cccc(Br)c1,inactive
7,N#CNC(=NCCCCCCOc1ccc(Cl)cc1)Nc1ccncc1,15.8 nM (active)
8,C=CC(=O)Nc1cccc(Oc2nc(Nc3ccc(N4CCN(C)CC4)cc3)ncc2Cl)c1,2510 nM (active)
9,COc1ccc(CN(CCN(C)C)c2ncccn2)cc1,inactive
10,CCC1(c2cnc[nH]2)Cc2ccccc2C1,inactive
11,COc1cc(OC)c2c(=O)[nH]c(-c3cc(C)c(OCCO)c(C)c3)nc2c1,inactive
12,NC(=O)CC[C@@H]1NC(=O)[C@H](Cc2ccccc2)NC(=O)[C@H](Cc2ccc(O)cc2)NC(=O)CCSSC[C@@H](C(=O)N2CCC[C@H]2C(=O)N[C@@H](CCCN=C(N)N)C(=O)NCC(N)=O)NC(=O)[C@H](CC(N)=O)NC1=O,inactive
13,CCN(CC)CCOCCOC(=O)C1(c2ccccc2)CCCC1,inactive
14,CCNCc1nc2c(N)nc3ccccc3c2n1CC(C)(C)O,inactive
15,CO[C@H]1C[C@@H]2CC[C@@H](C)[C@@](O)(O2)C(=O)C(=O)N2CCCC[C@@H]2C(=O)O[C@H]([C@@H](C)C[C@@H]2CC[C@H](O)[C@H](OC)C2)CC(=O)[C@H](C)C=C(C)[C@@H](O)[C@@H](OC)C(=O)[C@H](C)C[C@H](C)C=CC=CC=C1C,28200 nM (active)
16,COc1cccc(OCCCN)c1-c1cc(Nc2cnc(C#N)cn2)n[nH]1,inactive
17,Clc1ccccc1-c1nc(-c2ccncc2)no1,inactive
18,O=S(=O)(O)CCS,inactive
19,CC(=O)Nc1ccccc1,inactive
20,Cc1cc(O)c(-c2ccc([C@@H](C)CN(C)C)cc2)c2c1[nH]c(=O)c1sccc12,251 nM (active)

row,Structure (SMILES),Potency
1,CCCC1OC2C[C@@H]3[C@H]4CCC5=CC(=O)C=C[C@]5(C)[C@H]4C(O)C[C@]3(C)[C@]2(C(=O)CO)O1 (stereo not given in full),inactive
2,CC(=O)OC[C@H]1O[C@@H](OC(C)=O)[C@H](OC(C)=O)[C@@H]1OC(C)=O,inactive
3,CO[C@@H]1[C@@H](OC)[C@H](C)[C@@](O)(CC(=O)O)O[C@H]1[C@H](C)[C@H]1O[C@@]2(CC[C@@](C)([C@H]3CC[C@@](C)([C@@H]4O[C@@H]([C@H]5O[C@](C)(O)[C@H](C)C[C@@H]5C)C[C@@H]4OC4C[C@H](OC)[C@@H](OC)[C@H](C)O4)O3)O2)C[C@H](O)[C@H]1C (stereo not given in full),1160 nM (active)
4,CCOC(=O)C=C[C@H](C[C@@H]1CCNC1=O)NC(=O)[C@@H](CC(=O)[C@@H](NC(=O)c1cc(C)on1)C(C)C)Cc1ccc(F)cc1,inactive
5,Cc1ccc(S(=O)(=O)OCC(=O)Nc2ccc(C(=O)O)c(O)c2)cc1,inactive
6,CN1N=C(C(N)=O)CCC1=O,inactive
7,COC[C@H](NC(=O)c1cnc(C)s1)C(=O)N[C@@H](COC)C(=O)N[C@@H](Cc1ccccc1)C(=O)[C@@]1(C)CO1,282 nM (active)
8,OCCN1CCN(CC/C=C2/c3ccccc3Sc3ccc(C(F)(F)F)cc32)CC1,16400 nM (active)
9,CC(C)OC(=O)C1=CN(C(=O)c2ccc(F)c(F)c2)CC(C)(C)c2c1[nH]c1ccccc21,inactive
10,OC[C@H]1O[C@@H](n2cnc3c2NC=NC[C@H]3O)C[C@@H]1O,inactive
11,COc1ccc(C(=O)CC2(O)C(=O)Nc3c(Cl)ccc(Cl)c32)cc1 (stereo not given),inactive
12,CC(=NNC(=O)c1cccc(S(=O)(=O)N2CCOCC2)c1)c1cc(Cl)ccc1O,4470 nM (active)
13,O=C(O)CCCC[P+](c1ccccc1)(c1ccccc1)c1ccccc1,inactive
14,NCCCCCC(=O)O,inactive
15,COc1ccc(C(=O)N2CCN(C(=O)/C=C/c3ccc(Br)cc3)CC2)cc1,inactive
16,CNCc1ccc(-c2[nH]c3cc(F)cc4c3c2CCNC4=O)cc1,inactive
17,COC(=O)C1=C(C)NC(COC(N)=O)=C(C(=O)OC(C)C)C1c1cccc(Cl)c1Cl (stereo not given),20600 nM (active)
18,CC(C)(Oc1ccc(CCNC(=O)c2ccc(Cl)cc2)cc1)C(=O)O,inactive
19,COc1cc2c(cc1OC)C1CC(=O)C(CC(C)C)CN1CC2 (stereo not given),inactive
20,Oc1ccccc1-c1nnco1,inactive
